Where “and” joins values, the source holds several entries; their conditions need not be identical. Equal entries are not always repeated. Some structures have more than one record in an assay (separate samples or runs), and their calls can disagree. Calls of active or inactive are those of the source. Unless noted, no stated cut-off is given here; in the data, active means inhibition above about 80%; inactive means the rest.
How the values were obtained:
[1] = circadian clock period modulators, cell-based, LOPAC library, luminescence reporter (AID 2774; call rule not given here;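 further: values are relative to mean of DMSO wells on each plate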); settings: circadian reporter cells, at 7 µM, actives lie on both sides
[2] = LFS_MB_P medulloblastoma growth inhibition, cell-based, chromothripsis tumors, cisplatin or BGB combos (AID 1671449); settings: LFS_MB_P medulloblastoma cells;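 further: cells exposed for 96 hours; 0% = vehicle DMSO and 100% = killing by high DMSO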
[3] = HDN33 neuroblastoma growth inhibition, cell-based, chromothripsis tumors, cisplatin or BGB combos (AID 1671450); settings: HDN33 neuroblastoma cells, stronger effect = higher value;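 further: cells exposed to compound for four days; 0% = vehicle DMSO and 100% = cell killing by high DMSO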
[4] = ICB984 medulloblastoma cell growth inhibition, synergistic combos for chromothripsis tumors, cisplatin or BGB combos (AID 1671451; call rule not given here;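 further: cells exposed for 96 hours before readout; 0% = vehicle DMSO and 100% = killing by high DMSO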); settings: ICB984 medulloblastoma cells, drug combinations, stronger effect = higher value
[5] = LFS_MB_1R medulloblastoma cell growth inhibition, synergistic combos for chromothripsis tumors, cisplatin or BGB combos (AID 1671452); settings: LFS_MB_1R medulloblastoma cells, stronger effect = higher value;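 further: cells exposed for 96 hours before readout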
[6] = HTB85 osteosarcoma cell growth inhibition, synergistic combos for chromothripsis tumors, BGB or cisplatin IC20 combos (AID 1671453); settings: HTB85 osteosarcoma cells, drug combinations, stronger effect = higher value;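 further: cells exposed for 96 hours before readout; 0% = vehicle DMSO and 100% = high DMSO killing control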
[7] = CRL2098 osteosarcoma cell growth inhibition, synergistic combos for chromothripsis tumors, BGB or cisplatin IC20 combos (AID 1671454); settings: CRL2098 osteosarcoma cells, drug combinations, stronger effect = higher value;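 further: cells exposed for 96 h before readout; 0% = vehicle DMSO and 100% = killing by high DMSO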
[8] = HD-MB03 medulloblastoma cell growth inhibition, synergistic combos for chromothripsis tumors, BGB or cisplatin IC20 combos (AID 1671455; in the data active means inhibition above about 83%;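 further: 0% = vehicle DMSO and 100% = high DMSO as cytotoxic control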); settings: HD-MB03 medulloblastoma cells, stronger effect = higher value
[9] = UWB1.289 ovarian carcinoma cell growth inhibition, synergistic combos for chromothripsis tumors, BGB or cisplatin combos (AID 1671456); settings: UWB1.289 ovarian carcinoma cells, stronger effect = higher value;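 further: cells exposed to compound for four days; 0% = vehicle DMSO and 100% = killing by high DMSO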
[10] = LFS_MB_2R medulloblastoma cell growth inhibition, synergistic combos for chromothripsis tumors, cisplatin combos (AID 1671457); settings: LFS_MB_2R medulloblastoma cells, stronger effect = higher value;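 further: cells exposed to compound for four days before readout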
[11] = MDA-MB-436 breast carcinoma cell growth inhibition, synergistic combos for chromothripsis tumors, BGB or cisplatin combos (AID 1671458; call rule not given here;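 further: cells exposed for 96 hours; 0% = vehicle DMSO and 100% = killing by high DMSO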); settings: MDA-MB-436 breast carcinoma growth inhibition, drug combinations, stronger effect = higher value
[12] = UWB1.289_BRCA1 ovarian cancer growth, cell-based, BGB or cisplatin combinations (AID 1671459); settings: UWB1.289 BRCA1 ovarian carcinoma, drug combinations, stronger effect = higher value
[13] = human astrocyte viability loss, single and combined drugs, cytotoxicity control for chromothriptic childhood tumor combination screen, cell-based, BGB or cisplatin IC20 combos (AID 1671460); settings: Human astrocytes, drug combinations, stronger effect = higher value;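 further: cells exposed to compounds for 96 hours before viability readout; 0% = vehicle and 100% = killing control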
[14] = growth inhibition of BT084 medulloblastoma cells, cell-based, ICGC_MB145, cisplatin and BGB IC40 combos (AID 1671461); settings: drug combinations, stronger effect = higher value;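 further: cells exposed to drugs for 96 hours; 0% = vehicle DMSO and 100% = high DMSO full killing control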
[15] = growth inhibition of RCMB18 medulloblastoma cells, cell-based, cisplatin and BGB IC40 combos (AID 1671462); settings: stronger effect = higher value;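 further: cells exposed to compound for four days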
[16] = growth inhibition of CRL1545 osteosarcoma cells, cell-based, cisplatin and BGB IC20 combos (AID 1671464); settings: stronger effect = higher value;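 further: cells exposed to compound for 96 hours before readout; 0% = vehicle DMSO and 100% = high DMSO killing control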
[17] = viability rescue of complex I mutant cybrids, primary screen, cell-based, galactose medium, ATP luminescence (AID 1645843;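 active means z-score of at least 1.8 in each of two replicates, scored against plate mean and spread of sample wells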;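 further: positive z means more ATP and so rescue of galactose-driven cybrid death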); settings: complex I mutant cybrid cells, 72 h, stronger effect = higher value
[18] = antimalarial activity against Dd2 strain (AID 2302;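 active means growth inhibition above 50% at the single 2 µM test dose, taken to imply half-maximal potency below 2 µM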;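 further: 0% = DMSO untreated growth and 100% = chloroquine plus artemisinin killed control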); settings: P. falciparum Dd2 in RBCs, LDH growth readout, 72 h; at 2 µM; stronger effect = higher value
[19] = HepG2 cytotoxicity, primary screen, cytotoxicity control for P. falciparum antimalarial project, cell-based, ATP luminescence (AID 2303;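 active means inhibition above 50%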;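 further: 0% = DMSO wells and 100% = digitonin-killed cells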); settings: HepG2 viability, 24-48 h, at 10 µM, stronger effect = higher value
[20] = biological target: L-lactate dehydrogenase (Plasmodium falciparum (isolate CDC / Honduras)) (UniProt Q27743); test: PfLDH activity inhibition – cell lysate, 3D7 strain, counter-screen for P. falciparum growth inhibition project (AID 2304; call rule not given here;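 further: 0% = vehicle and 100% = reference inhibitor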); settings: P. falciparum 3D7 crude extract, LDH APAD/NBT absorbance; at 2 µM; stronger effect = higher value
[21] = inhibition of 3D7 malaria parasite growth – strain 3D7 (AID 2306; call rule not given here;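 further: 0% = DMSO wells and 100% = chloroquine plus artemisinin control wells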); settings: P. falciparum 3D7 erythrocytic growth, LDH absorbance, 72 h; at 2 µM; stronger effect = higher value
[22] = measured here: combination with BGB IC40, at 0.05 µM
[23] = measured here: with BGB IC20 combination, at 0.5 µM
[24] = measured here: with cisplatin IC20 combination, at 0.5 µM
[25] = measured here: combination with cisplatin, at 0.5 µM
[26] = measured here: combination with cisplatin, at 5 µM

L-lactate dehydrogenase (Plasmodium falciparum (isolate CDC / Honduras)), sequence (Q27743 whole entry, looked up): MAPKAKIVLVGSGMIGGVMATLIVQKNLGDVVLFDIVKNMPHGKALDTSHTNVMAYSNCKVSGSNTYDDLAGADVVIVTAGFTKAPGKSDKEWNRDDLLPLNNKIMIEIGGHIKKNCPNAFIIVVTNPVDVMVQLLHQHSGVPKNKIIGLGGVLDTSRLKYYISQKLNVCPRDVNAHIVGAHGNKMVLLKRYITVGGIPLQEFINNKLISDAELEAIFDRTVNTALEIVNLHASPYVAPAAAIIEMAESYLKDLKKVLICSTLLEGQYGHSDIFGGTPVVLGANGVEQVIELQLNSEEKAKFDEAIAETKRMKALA

With `C[C@]12CC[C@@H](O)CC1CC[C@@H]1[C@@H]2CC[C@]2(C)C(=O)CC[C@@H]12` (stereo not given in full) the period change [1] was 0.105 h (inactive).

With `CCC1(O)C(=O)OCc2c1cc1n(c2=O)Cc2cc3ccccc3nc2-1` (stereo not given) the inhibition ([2]; at 0.5 µM, stronger effect = higher value) was 88.2% (active) and 9.86% (inactive), the inhibition ([2]; measured here: combination with BGB IC20, at 0.005 µM) was -1.21% and 5.58% and the inhibition ([2]; measured here: combination with BGB IC40, at 0.005 µM) was -28.3% and -33.2%. The inhibition [2, 22] was -15.4% and -14.9%, the inhibition ([2]; measured here: combination with cisplatin, at 0.5 µM, stronger effect = higher value) was 109% and 46.9% and the inhibition ([2]; measured here: combination with cisplatin, at 5 µM, stronger effect = higher value) was 81.5% and 87.5%. The inhibition ([3]; BGB combo, at 5 µM) was 91.9% and 99.2%, the inhibition ([3]; at 0.5 µM) was 76.6% (inactive) and 90.4% (active) and the inhibition ([3]; cisplatin combo, at 5 µM) was 89.8% and 99.4%. The inhibition [3, 23] was 83.3% and 91.4%, the inhibition [3, 24] was 71% and 86.5% and the inhibition ([3]; single agent, at 5 µM) was 93% and 99%. The inhibition ([4]; BGB IC20 combo, at 0.005 µM) was -14.4% and -0.816%, the inhibition ([4]; BGB IC40 combo, at 0.005 µM) was 10.1% and 28.9% and the inhibition ([4]; BGB IC40 combo, at 0.05 µM) was 90.9% and 90.2%. For the same compound, the inhibition ([4]; at 0.5 µM) was 0.67% (inactive) and -18.7% (inactive), the inhibition ([4]; cisplatin combo, at 0.05 µM) was 90.9% and 89.8% and the inhibition ([4]; cisplatin combo, at 0.5 µM) was 8.68% and -15.9%. The inhibition ([4]; cisplatin combo, at 5 µM) was -16.2% and -24.5%, the inhibition ([4]; measured here: 5 uM single agent, at 5 µM) was -7.75% and -12.5% and the inhibition ([5]; at 0.5 µM) was 18.3% (inactive) and 58.5% (inactive). For the same compound, the inhibition [5, 22] was -2.41% and -26.5%, the inhibition [5, 25] was 67.3% and 77.9% and the inhibition [5, 26] was 84.7% and 77.9%. For the same compound, the inhibition ([6]; at 0.5 µM) was 87% (active) and 98.3% (active), the inhibition ([6]; measured here: with BGB IC20, at 0.5 µM) was 83.6% and 98.1% and the inhibition ([6]; measured here: with BGB IC20, at 5 µM) was 99.4% and 98.2%. The inhibition ([6]; measured here: with cisplatin IC20, at 0.5 µM) was 89.5% and 97.8%, the inhibition ([6]; measured here: with cisplatin IC20, at 5 µM) was 99.8% and 99.6% and the inhibition ([6]; single agent, at 5 µM) was 99.8%. The inhibition ([7]; at 0.5 µM) was 61.8% (inactive) and 62.7% (inactive), the inhibition ([7]; measured here: combination with BGB at IC20, at 0.5 µM) was 62.5% and 76.9% and the inhibition ([7]; measured here: combination with cisplatin at IC20, at 0.5 µM) was 58% and 56.3%. For the same compound, the inhibition ([8]; at 0.5 µM) was 97.5% (active) and 99.2% (active), the inhibition ([8]; measured here: combo with BGB at IC20, at 0.5 µM) was 96.5% and 99.2% and the inhibition ([8]; measured here: combo with cisplatin at IC20, at 0.5 µM) was 97.2% and 99.2%. The inhibition ([9]; at 0.5 µM) was 66.6% (inactive) and 83.3% (active), the inhibition ([9]; measured here: inhibition with BGB combination, at 0.05 µM) was 12.6% and 11.7% and the inhibition ([9]; measured here: inhibition with cisplatin combination, at 0.05 µM) was 11.3% and 20.8%. The inhibition ([10]; at 0.5 µM) was 7.34% (inactive) and -4.41% (inactive), the inhibition [10, 25] was 19% and 21% and the inhibition [10, 26] was 76.3% and 69.2%. For the same compound, the inhibition ([11]; at 0.5 µM) was 54.1% (inactive) and 72% (inactive), the inhibition ([11]; measured here: BGB combination, at 0.5 µM) was 51.4% and 63.7% and the inhibition ([11]; measured here: BGB combination, at 5 µM) was 74.8% and 70.3%. The inhibition ([11]; measured here: cisplatin combination, at 0.5 µM) was 45.3% and 73.5%, the inhibition ([11]; measured here: cisplatin combination, at 5 µM) was 82.3% and 82.8% and the inhibition ([12]; BGB combination, concentration series, at 5 µM) was 99.4% and 98.3%. The inhibition ([12]; at 0.5 µM) was 67.6% (inactive) and 90.7% (active), the inhibition ([12]; cisplatin combination, concentration series, at 5 µM) was 118% and 106% and the inhibition ([13]; at 0.5 µM) was 60.8% (inactive) and 77.6% (inactive). For the same compound, the inhibition ([13]; measured here: combo with BGB IC20, at 0.5 µM) was 60.1% and 81.6%, the inhibition ([13]; measured here: combo with cisplatin IC20, at 0.5 µM) was 47.8% and 70.6% and the inhibition ([14]; at 0.5 µM) was 14.3% (inactive) and 17% (inactive). The inhibition ([14]; cisplatin combination, at 0.5 µM) was 23.6% and 35.1%, the inhibition ([14]; cisplatin combination, at 5 µM) was 44.9% and 40.2% and the inhibition ([14]; measured here: BGB IC40 combination 0.05 uM, at 0.05 µM) was 23.9% and 38.2%. For the same compound, the inhibition ([14]; single agent, at 5 µM) was -2.08% and -14.2%, the inhibition ([15]; at 0.5 µM) was 7.46% (inactive) and 14.2% (inactive) and the inhibition ([15]; cisplatin combo, at 5 µM) was 72.3% and 80.4%. The inhibition ([15]; measured here: BGB IC40 combination, at 0.05 µM) was 5.45% and -12%, the inhibition [15, 25] was 49.2% and 53.3% and the inhibition ([15]; single agent, at 5 µM) was 23.3% and 47.8%. For the same compound, the inhibition ([16]; at 0.5 µM) was 54% (inactive) and 96.2% (active), the inhibition [16, 23] was 77.9% and 98.4% and the inhibition [16, 24] was 42.1% and 95.1%. The inhibition ([16]; single agent, at 0.05 µM) was 32% and 28.6% and the inhibition ([16]; single agent, at 5 µM) was 99.8% and 99.9%.

In the case of `CC(CCCC(C)(C)O)CCNC(C)Cc1ccsc1` (stereo not given), the z-score [17] is reported as -0.475 (inactive).

With `CC(C)[C@@]1(NC(=O)[C@@H]2C=C3c4cccc5[nH]cc(c45)C[C@H]3N(C)C2)O[C@@]2(O)[C@@H]3CCCN3C(=O)[C@H](Cc3ccccc3)N2C1=O` the period change [1] was 0.465 h (inactive).

With `COC(=O)c1ccc(CC(C)NCC(O)c2cccc(C(F)(F)F)c2)cc1` (stereo not given) the growth inhibition [18] was 87% (active) and 73% (active), the inhibition [19] was -8% (inactive) and -9% (inactive) and the inhibition [20] was -4% (inactive) and -1% (inactive). For the same compound, the growth inhibition [21] was 97% (active) and 94% (active).

Source: PubChem BioAssay
